# Results as given in ChEMBL document CHEMBL2218924, “A broad activity screen in support of a chemogenomic map for kinase signalling research and drug discovery” (Biochem J, 2013).
# Experiments:
# [1] = target: Insulin-like growth factor 1 receptor (Homo sapiens) (UniProt P08069); settings: at 10 µM
# [2] = target: T1, Protein kinase C zeta type (Homo sapiens) (UniProt Q05513); settings: at 10 µM
# T1 sequence (whole entry): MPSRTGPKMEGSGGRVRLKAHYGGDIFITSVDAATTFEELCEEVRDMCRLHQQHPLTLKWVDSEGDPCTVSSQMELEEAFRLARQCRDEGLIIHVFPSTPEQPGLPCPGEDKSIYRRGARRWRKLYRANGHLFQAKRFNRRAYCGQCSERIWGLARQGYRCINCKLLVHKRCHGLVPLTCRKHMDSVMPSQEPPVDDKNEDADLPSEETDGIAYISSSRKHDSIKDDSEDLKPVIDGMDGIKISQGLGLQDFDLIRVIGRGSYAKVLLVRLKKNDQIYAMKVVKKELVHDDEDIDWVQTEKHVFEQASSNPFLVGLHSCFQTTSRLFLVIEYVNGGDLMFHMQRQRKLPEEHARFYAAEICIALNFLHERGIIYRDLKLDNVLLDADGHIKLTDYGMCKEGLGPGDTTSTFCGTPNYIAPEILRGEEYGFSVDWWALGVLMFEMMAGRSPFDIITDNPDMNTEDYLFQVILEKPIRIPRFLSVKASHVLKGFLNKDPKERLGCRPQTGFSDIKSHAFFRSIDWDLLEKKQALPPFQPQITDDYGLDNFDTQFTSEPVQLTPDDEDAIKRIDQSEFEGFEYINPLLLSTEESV
# [3] = target: Protein kinase C eta type (Homo sapiens) (UniProt P24723); settings: at 1 µM
# [4] = target: Protein kinase C eta type (Homo sapiens) (UniProt P24723); settings: at 10 µM
# [5] = target: Protein kinase C theta type (Homo sapiens) (UniProt Q04759); settings: at 1 µM
# [6] = target: Protein kinase C theta type (Homo sapiens) (UniProt Q04759); settings: at 10 µM
# [7] = target: T2, Protein kinase C iota type (Homo sapiens) (UniProt P41743); settings: at 1 µM
# T2 sequence (whole entry): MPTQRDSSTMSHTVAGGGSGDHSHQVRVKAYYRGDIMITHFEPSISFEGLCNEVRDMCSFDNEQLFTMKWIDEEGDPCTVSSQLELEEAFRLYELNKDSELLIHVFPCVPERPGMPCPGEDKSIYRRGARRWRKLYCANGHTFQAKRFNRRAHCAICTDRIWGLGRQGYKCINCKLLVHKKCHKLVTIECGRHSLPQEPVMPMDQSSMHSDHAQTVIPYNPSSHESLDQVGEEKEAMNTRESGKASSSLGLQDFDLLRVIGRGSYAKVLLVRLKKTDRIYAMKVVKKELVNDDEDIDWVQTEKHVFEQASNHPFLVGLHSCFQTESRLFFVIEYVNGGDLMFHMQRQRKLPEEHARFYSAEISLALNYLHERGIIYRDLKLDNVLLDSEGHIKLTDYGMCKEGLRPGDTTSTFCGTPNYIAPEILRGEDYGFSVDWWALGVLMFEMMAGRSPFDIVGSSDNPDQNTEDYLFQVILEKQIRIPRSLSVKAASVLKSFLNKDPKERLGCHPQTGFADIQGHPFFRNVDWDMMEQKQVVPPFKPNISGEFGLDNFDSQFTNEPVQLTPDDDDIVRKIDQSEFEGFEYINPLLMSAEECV
# [8] = target: T2, Protein kinase C iota type (Homo sapiens); settings: at 10 µM
# [9] = target: T3, Serine/threonine-protein kinase D1 (Homo sapiens) (UniProt Q15139); settings: at 1 µM
# T3 sequence (whole entry): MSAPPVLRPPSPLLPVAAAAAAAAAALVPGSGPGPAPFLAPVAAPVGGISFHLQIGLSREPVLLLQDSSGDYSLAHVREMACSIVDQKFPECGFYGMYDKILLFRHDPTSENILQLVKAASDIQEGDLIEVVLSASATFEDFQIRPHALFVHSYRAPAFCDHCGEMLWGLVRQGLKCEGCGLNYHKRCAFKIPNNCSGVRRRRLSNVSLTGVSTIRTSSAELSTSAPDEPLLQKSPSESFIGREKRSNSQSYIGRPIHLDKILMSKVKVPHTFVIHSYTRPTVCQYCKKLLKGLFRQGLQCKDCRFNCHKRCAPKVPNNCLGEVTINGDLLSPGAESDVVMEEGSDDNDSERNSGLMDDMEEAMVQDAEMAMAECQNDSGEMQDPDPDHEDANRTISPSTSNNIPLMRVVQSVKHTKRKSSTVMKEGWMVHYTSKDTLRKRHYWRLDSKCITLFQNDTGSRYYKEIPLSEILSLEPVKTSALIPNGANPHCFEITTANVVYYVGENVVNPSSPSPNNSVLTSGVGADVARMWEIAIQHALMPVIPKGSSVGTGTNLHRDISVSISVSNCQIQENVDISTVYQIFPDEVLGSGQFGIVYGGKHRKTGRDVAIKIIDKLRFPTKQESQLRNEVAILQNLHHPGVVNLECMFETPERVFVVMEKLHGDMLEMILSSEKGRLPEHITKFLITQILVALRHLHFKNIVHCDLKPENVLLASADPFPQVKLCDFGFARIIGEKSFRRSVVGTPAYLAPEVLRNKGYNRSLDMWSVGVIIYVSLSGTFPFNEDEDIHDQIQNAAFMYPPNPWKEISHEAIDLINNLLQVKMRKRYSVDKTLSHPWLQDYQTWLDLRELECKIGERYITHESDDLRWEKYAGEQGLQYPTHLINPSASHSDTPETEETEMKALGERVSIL
# [10] = target: T3, Serine/threonine-protein kinase D1 (Homo sapiens); settings: at 10 µM
# [11] = target: T4, Serine/threonine-protein kinase D2 (Homo sapiens) (UniProt Q9BZL6); settings: at 1 µM
# T4 sequence (whole entry): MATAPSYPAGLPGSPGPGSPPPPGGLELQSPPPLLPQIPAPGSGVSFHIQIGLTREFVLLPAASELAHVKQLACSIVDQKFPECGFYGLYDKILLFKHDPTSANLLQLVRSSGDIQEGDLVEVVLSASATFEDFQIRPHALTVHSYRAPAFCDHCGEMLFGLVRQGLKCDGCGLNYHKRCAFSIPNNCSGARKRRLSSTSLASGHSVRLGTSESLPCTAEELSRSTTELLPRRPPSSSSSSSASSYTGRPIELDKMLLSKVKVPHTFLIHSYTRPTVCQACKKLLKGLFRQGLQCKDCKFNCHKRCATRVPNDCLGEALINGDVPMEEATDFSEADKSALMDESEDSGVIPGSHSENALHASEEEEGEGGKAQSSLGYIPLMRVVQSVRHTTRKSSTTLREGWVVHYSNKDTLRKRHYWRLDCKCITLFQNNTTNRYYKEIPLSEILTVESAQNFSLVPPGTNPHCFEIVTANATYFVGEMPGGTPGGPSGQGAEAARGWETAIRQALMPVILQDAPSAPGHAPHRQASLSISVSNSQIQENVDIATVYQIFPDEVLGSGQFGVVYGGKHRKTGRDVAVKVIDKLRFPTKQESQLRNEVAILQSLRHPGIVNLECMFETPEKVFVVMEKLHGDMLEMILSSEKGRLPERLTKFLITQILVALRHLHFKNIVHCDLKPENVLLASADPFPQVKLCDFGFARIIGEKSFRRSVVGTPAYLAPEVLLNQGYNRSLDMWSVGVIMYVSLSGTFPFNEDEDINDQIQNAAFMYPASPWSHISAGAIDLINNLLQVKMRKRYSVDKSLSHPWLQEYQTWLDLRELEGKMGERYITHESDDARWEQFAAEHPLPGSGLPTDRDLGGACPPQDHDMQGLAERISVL
# [12] = target: T4, Serine/threonine-protein kinase D2 (Homo sapiens); settings: at 10 µM
# [13] = target: T5, cGMP-dependent protein kinase 1 (Homo sapiens) (UniProt Q13976); settings: at 1 µM
# T5 sequence (whole entry): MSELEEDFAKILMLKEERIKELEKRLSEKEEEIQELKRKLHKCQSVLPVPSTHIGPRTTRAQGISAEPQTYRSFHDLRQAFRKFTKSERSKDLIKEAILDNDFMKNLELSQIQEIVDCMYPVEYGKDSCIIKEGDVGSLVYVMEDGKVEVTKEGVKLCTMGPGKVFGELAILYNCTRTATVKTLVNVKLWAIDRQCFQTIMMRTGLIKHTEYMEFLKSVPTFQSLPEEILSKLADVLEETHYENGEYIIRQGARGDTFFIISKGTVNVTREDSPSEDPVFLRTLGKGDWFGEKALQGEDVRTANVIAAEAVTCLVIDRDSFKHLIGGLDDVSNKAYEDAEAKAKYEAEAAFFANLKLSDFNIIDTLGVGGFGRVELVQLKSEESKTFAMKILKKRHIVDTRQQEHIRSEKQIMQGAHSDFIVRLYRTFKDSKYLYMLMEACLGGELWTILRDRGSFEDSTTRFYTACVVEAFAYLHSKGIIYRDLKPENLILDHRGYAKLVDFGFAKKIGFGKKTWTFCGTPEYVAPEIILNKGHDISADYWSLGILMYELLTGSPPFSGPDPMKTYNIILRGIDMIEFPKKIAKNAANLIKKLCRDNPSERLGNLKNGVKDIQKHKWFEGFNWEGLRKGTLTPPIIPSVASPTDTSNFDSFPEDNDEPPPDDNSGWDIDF
# [14] = target: T5, cGMP-dependent protein kinase 1 (Homo sapiens); settings: at 10 µM
# [15] = target: T5, cGMP-dependent protein kinase 1 (Homo sapiens); settings: at 1 µM; remark: listed apart in the source
# [16] = target: T5, cGMP-dependent protein kinase 1 (Homo sapiens); settings: at 10 µM; remark: listed apart in the source
# [17] = target: T6, MAP kinase-activated protein kinase 5 (Homo sapiens) (UniProt Q8IW41); settings: at 1 µM
# T6 sequence (whole entry): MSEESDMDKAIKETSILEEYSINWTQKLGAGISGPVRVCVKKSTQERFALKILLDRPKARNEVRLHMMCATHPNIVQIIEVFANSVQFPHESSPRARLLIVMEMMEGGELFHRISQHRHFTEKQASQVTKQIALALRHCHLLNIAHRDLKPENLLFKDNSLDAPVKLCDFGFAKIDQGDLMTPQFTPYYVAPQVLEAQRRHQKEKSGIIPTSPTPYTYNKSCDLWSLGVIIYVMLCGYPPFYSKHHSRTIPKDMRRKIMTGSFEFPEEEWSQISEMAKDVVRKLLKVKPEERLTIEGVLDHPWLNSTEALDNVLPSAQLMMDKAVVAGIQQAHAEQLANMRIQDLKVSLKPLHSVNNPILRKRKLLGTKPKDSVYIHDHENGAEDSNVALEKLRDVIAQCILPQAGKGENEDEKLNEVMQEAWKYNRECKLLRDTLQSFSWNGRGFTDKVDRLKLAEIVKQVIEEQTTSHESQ
# [18] = target: T6, MAP kinase-activated protein kinase 5 (Homo sapiens); settings: at 10 µM
# [19] = target: Serine/threonine-protein kinase N2 (Homo sapiens) (UniProt Q16513); settings: at 1 µM
# [20] = target: Serine/threonine-protein kinase N2 (Homo sapiens) (UniProt Q16513); settings: at 10 µM
# Protein kinase C theta type (Homo sapiens), sequence (Q04759 whole entry, looked up): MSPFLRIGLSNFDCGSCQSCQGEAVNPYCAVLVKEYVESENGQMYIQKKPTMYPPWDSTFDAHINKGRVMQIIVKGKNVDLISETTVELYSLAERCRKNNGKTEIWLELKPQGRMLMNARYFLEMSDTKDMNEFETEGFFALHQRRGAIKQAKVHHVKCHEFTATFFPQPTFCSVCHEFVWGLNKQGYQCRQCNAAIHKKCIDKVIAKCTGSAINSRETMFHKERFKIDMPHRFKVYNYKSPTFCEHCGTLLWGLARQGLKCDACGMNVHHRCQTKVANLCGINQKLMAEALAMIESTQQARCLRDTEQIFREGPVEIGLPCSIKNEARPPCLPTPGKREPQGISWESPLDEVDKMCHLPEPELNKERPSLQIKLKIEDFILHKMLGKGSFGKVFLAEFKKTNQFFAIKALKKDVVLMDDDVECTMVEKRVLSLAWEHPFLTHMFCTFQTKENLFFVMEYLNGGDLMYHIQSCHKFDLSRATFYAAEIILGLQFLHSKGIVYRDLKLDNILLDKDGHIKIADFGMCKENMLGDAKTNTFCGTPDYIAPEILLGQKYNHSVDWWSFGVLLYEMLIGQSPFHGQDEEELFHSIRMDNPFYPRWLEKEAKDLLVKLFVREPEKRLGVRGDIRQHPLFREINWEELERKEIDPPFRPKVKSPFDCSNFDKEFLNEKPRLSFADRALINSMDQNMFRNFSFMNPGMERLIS
# Insulin-like growth factor 1 receptor (Homo sapiens), sequence (P08069 31-736 limits assumed): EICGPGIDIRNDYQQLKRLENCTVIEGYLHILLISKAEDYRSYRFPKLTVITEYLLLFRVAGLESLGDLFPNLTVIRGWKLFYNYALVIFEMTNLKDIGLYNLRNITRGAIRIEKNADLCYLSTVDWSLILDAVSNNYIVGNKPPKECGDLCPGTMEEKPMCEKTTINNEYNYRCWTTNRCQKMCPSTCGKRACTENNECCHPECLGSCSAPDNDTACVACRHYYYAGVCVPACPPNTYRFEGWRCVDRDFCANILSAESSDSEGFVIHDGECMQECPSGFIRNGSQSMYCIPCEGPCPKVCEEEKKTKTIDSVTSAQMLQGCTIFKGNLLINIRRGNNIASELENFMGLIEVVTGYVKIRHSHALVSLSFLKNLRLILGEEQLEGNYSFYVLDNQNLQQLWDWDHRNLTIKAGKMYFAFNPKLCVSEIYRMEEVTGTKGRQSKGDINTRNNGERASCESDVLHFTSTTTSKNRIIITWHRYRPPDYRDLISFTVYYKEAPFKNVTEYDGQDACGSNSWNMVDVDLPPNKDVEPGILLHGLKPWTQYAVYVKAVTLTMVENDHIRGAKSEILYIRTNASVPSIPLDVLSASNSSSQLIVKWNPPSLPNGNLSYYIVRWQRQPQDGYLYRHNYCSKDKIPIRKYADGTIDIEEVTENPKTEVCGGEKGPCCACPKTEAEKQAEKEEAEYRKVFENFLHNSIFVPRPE
# Insulin-like growth factor 1 receptor (Homo sapiens), sequence (P08069 741-1367 limits assumed): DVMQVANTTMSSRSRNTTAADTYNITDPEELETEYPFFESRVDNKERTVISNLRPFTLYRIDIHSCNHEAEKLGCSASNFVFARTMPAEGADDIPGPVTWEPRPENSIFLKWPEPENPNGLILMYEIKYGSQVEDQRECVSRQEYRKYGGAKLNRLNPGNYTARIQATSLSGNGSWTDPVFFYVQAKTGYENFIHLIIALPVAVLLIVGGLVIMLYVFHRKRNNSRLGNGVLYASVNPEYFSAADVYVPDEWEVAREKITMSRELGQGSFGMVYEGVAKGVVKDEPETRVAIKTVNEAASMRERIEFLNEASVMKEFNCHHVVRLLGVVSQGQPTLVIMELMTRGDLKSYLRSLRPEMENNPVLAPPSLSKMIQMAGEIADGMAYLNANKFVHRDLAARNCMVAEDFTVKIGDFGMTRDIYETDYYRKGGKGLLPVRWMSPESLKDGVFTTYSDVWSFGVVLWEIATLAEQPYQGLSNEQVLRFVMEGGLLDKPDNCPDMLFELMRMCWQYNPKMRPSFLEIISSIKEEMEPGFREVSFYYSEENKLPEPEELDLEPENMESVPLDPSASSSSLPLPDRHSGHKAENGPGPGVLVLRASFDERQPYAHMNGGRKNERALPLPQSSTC
# Serine/threonine-protein kinase N2 (Homo sapiens), sequence (Q16513 whole entry, looked up): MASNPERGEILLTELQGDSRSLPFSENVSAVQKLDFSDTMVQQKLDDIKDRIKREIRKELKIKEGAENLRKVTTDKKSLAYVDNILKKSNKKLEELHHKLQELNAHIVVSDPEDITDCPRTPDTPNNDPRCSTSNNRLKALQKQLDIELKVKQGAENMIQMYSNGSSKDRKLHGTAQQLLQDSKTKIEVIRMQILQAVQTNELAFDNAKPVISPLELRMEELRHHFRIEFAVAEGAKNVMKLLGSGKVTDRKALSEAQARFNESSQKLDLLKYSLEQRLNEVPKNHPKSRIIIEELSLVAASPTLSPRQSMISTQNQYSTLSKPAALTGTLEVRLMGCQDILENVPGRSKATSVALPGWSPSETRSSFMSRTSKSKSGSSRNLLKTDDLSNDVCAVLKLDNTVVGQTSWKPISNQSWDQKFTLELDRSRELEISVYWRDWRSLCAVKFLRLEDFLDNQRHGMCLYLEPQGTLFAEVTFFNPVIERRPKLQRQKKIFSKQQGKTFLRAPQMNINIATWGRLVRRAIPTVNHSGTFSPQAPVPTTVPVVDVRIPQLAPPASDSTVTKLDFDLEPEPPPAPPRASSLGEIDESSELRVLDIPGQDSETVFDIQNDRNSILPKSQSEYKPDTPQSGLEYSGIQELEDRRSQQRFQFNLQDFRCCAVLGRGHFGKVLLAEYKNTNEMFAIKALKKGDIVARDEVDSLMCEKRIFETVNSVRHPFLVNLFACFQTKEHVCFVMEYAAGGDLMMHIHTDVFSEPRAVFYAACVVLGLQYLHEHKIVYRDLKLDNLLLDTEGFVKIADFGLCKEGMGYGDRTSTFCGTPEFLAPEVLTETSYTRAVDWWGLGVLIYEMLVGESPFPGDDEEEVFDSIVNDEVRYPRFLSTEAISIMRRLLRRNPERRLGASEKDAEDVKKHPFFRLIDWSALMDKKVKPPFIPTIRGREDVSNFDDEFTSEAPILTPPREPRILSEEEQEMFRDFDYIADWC
# Protein kinase C eta type (Homo sapiens), sequence (P24723 whole entry): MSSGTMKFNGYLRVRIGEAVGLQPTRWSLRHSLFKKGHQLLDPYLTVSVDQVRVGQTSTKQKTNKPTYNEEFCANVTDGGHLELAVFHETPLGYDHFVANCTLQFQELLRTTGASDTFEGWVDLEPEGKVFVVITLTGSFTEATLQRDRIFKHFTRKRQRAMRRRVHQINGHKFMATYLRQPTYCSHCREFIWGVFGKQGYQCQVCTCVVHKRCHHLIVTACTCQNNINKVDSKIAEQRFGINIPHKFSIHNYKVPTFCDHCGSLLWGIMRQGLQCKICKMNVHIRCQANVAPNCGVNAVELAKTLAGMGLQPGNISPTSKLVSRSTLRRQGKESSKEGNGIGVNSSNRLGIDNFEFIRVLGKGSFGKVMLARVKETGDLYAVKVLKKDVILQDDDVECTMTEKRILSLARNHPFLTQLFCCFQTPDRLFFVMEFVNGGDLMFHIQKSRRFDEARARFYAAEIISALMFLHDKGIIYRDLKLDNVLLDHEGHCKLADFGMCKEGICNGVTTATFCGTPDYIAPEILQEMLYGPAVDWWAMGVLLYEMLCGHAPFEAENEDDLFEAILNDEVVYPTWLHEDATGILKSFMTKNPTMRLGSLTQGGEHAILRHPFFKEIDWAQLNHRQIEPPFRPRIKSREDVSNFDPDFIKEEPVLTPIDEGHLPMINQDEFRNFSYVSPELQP
Structure (SMILES),residual activity [1] [%],residual activity [2] [%],residual activity [3] [%],residual activity [4] [%],residual activity [5] [%],residual activity [6] [%],residual activity [7],residual activity [8] [%],residual activity [9] [%],residual activity [10] [%],residual activity [11] [%],residual activity [12] [%],residual activity [13] [%],residual activity [14] [%],residual activity [15] [%],residual activity [16] [%],residual activity [17] [%],residual activity [18] [%],residual activity [19] [%],residual activity [20] [%]
COC(=O)[C@@]1(O)C[C@H]2O[C@]1(C)n1c3ccccc3c3c4c(c5c6ccccc6n2c5c31)C(=O)NC4,14,8,36,7,10,5,107% (inactive),69,1,0,2,0,10,1,9,2,19,0,1,1
O=c1[nH]c2ccccc2n1C1CCN(Cc2ccc(-c3nc4cc5[nH]cnc5cc4nc3-c3ccccc3)cc2)CC1,39,97,120,83,104,109,87% (inactive),90,96,97,100,108,108,110,86,97,75,37,112,115
COc1ccc2c(c1)/C(=C/c1cnc[nH]1)C(=O)N2,128,–,–,–,–,–,–,–,–,–,97,39,–,–,–,–,122,63,–,40
CCn1cnc2c(Nc3cccc(Cl)c3)nc(N[C@@H]3CCCC[C@@H]3N)nc21,123,–,93,80,71,23,–,–,97,61,97,96,92,88,89,70,119,124,80,49
COc1cc(OC)c(/C=C2\C(=O)Nc3ccccc32)c(OC)c1,133,–,94,94,85,90,–,–,84,90,108,105,97,108,83,73,–,–,99,87
O=[N+]([O-])/C=C/c1ccc2c(c1)OCO2,121,114,100,72,95,93,93% (inactive),76,91,88,105,105,107,106,101,90,85,70,102,107
COc1ccc2c(c[n+](C)c3c4cc5c(cc4ccc23)OCO5)c1OC,131,75,–,–,90,66,98% (inactive),81,110,61,–,–,–,92,92,87,84,52,–,92
CC(C)[C@H](CO)Nc1nc(Nc2cccc(Cl)c2)c2ncn(C(C)C)c2n1,136,117,100,90,70,26,–,–,81,86,–,–,–,–,–,–,102,59,–,–
